# Data taken from paper PMC4336329 (PLoS ONE, 2015).
# Hit rate of the full screen: of about 310,000 compounds, about 14,000 (4.5%) showed an effect of 50% or more. The effect is printed as a negative number. The list comes from a sample in which strong results are over-represented; it also holds similar structures and randomly drawn compounds.
# Molecular target: human ether-à-go-go-related gene (hERG) potassium channel (human, UniProt Q12809)
# Assay: primary screen, population patch clamp on CHO cells stably expressing hERG; higher = less effect of the substance
# 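Also: peak tail current of the secondary pulse compared with the same well before compound.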
# human ether-à-go-go-related gene (hERG) potassium channel, sequence (Q12809 whole entry, looked up): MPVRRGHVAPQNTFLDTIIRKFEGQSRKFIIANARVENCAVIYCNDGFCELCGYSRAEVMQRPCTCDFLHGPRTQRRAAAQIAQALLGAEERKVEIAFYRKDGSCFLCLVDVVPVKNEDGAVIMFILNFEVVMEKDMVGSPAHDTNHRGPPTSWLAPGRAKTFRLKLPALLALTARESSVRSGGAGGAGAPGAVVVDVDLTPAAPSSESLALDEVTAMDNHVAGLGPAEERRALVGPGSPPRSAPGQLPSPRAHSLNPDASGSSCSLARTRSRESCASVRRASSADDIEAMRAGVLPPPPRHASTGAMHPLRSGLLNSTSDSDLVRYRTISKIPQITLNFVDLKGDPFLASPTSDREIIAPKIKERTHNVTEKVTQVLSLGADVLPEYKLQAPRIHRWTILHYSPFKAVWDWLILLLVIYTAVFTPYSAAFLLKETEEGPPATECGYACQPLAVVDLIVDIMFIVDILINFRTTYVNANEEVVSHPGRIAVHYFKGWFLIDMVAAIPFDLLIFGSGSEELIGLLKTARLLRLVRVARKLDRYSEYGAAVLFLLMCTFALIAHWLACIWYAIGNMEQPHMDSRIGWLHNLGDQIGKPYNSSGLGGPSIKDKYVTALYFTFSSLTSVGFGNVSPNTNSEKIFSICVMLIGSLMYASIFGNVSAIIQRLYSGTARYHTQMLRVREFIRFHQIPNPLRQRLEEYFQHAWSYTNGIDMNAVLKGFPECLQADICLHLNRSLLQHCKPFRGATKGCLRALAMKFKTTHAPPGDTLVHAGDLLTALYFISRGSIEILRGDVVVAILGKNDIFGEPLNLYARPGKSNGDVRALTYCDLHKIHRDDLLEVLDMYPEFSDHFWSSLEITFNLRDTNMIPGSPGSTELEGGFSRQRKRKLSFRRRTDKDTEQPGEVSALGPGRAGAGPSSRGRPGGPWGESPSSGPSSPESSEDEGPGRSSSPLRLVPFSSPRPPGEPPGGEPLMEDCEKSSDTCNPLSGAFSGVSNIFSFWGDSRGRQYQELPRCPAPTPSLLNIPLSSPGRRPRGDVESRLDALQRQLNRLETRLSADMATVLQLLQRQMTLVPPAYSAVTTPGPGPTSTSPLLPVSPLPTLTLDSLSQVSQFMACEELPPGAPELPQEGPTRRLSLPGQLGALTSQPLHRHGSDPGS
row,Structure (SMILES),"hERG current change (%, negative = inhibition) at 10uM [%]"
1,Cc1ccc(-c2csc3nc(SCC(=O)N(C)C)n(Cc4ccccc4)c(=O)c23)cc1,-26
2,Cc1ccc(-c2csc(NC(=O)c3ccc(Br)cc3)c2C(=O)O)cc1,46.9
3,Cc1ccc(N2CCN(C(=O)c3cccs3)CC2)cc1C,2.97
4,Cc1ccn2c(=O)nc(SCC(=O)N3CCC(C)CC3)nc2c1,-18.4
5,Cc1ccc(S(=O)(=O)Nc2ccccc2)cc1C(=O)N1CCCC1,-4.95
6,CCOC(=O)N1CCN(C(=O)C2CCN(S(=O)(=O)c3ccc(Br)s3)CC2)CC1,-35.2
7,CCOC(=O)C1=C(C)NC(=S)NC1c1ccc(-c2cccc(Cl)c2C)o1 (centres unmarked),14.4
8,COc1ccc(C)cc1NC(=O)c1cc2c(s1)CCC2,-5.71
9,Cc1ccc(-c2nc3ccccn3c2NCc2ccc3c(c2)OCO3)cc1,-69.3
10,COc1ccc(Nc2ncnc3ccc([N+](=O)[O-])cc23)c(OC)c1,-0.867
11,CC(=O)c1ccc(OCCCC(=O)N2CCN(S(=O)(=O)c3cc(C)ccc3C)CC2)cc1,-37.1
12,Cc1ccc(S(=O)(=O)N(C)C)cc1NC(=O)C(C)N(C)Cc1sccc1C (centres unmarked),-16.1
13,Br.CC(C)(C)C(=O)Cn1c(NCCO)nc2ccccc21,5.72
14,O=C(Nc1nsc(-c2ccccc2)n1)c1ccc(F)cc1,-24.6
15,OC(COc1ccc(CNCc2cccnc2)cc1)CN1CCc2ccccc2C1 (centres unmarked),-13.5
16,Cc1cc(NCCN2CCOCC2)c2ccc3ccccc3c2n1,-69.5
17,CCN(C(=O)COc1cccnc1[N+](=O)[O-])C1CCS(=O)(=O)C1 (centres unmarked),-0.18
18,COc1ccccc1CCNC(=O)CSc1nc(-c2ccco2)cc(C(F)(F)F)n1,27.1
19,O=C(Cc1ccccc1)NN1C(=O)C2C3C=CC(C3)C2C1=O (centres unmarked),12.4
20,O=C(CN1CCN(c2ccccc2)CC1)Nc1cccc(C(F)(F)F)c1,2
21,O=C(Nc1ccccc1Cl)c1cc[n+]([O-])cc1,27.8
22,Cc1ccc(/C=C(\NC(=O)c2ccc(C)cc2)C(=O)NCCCn2ccnc2)cc1,-84.9

row,Structure (SMILES),"hERG current change (%, negative = inhibition) at 10uM [%]"
1,O=C(CN1CCCCCC1)NCc1ccccc1,10.1
2,CCCCn1c(N2CCC(Cc3ccccc3)CC2)nc2c1c(=O)[nH]c(=O)n2C,-49.4
3,CCn1c(CNC(=O)c2ccccc2Br)nnc1SCC(=O)NC1=NCCS1,27.9
4,COc1ccc(NC(C)=O)cc1NC(C)C(=O)Nc1cc(C(F)(F)F)ccc1N1CCOCC1 (centres unmarked),-60.1
5,CCOC(=O)c1[nH]cnc1C(=O)Nc1cccc(OC)c1,2.14
6,Cc1ccc(NC2CCCN(C(=O)c3snnc3C)C2)cc1C (centres unmarked),0.46
7,O=C(Cn1ncc2c3ccccc3n(Cc3cccc(Cl)c3)c2c1=O)N1CCC2(CC1)OCCO2,-69
8,COC(=O)c1sc(S(=O)(=O)NCc2cccs2)c(C(=O)OC)c1C,-19.1
9,O=C(NC1CC1)C1CCN(C2CCN(C(=O)c3c(F)cccc3Cl)CC2)CC1,13.3
10,COc1ccc(C(=O)O)cc1S(=O)(=O)N(C)C,16.6
11,CC1(C)CC(=O)c2cnc(NC(=O)C3CCCC3)nc2C1,-12.6
12,C/C(=N\NC(=O)c1ccccc1O)c1ccc(Br)s1,11
13,Cc1cc(=O)n2nc(N3CCC(C(=O)NCCc4ccccc4)CC3)sc2n1,-10.1
14,Cc1cc(Br)cc(Cl)c1OCC(=O)N1CCN(C(=O)c2ccco2)CC1,-63.3
15,Cc1nc2ncnn2c(C)c1CCC(=O)Oc1ccccc1,-5.02
16,CCc1ccc(/C=c2\s/c(=C\C(=O)C(C)(C)C)[nH]c2=O)cc1,15.2
17,CCn1c(COc2ccc(=O)n(-c3ccccc3)n2)nnc1SCC(=O)OC,9.02
18,CCc1cccc2c(C(=O)COC(=O)C3=NNC(=O)CC3)c[nH]c12,-51.6
19,C=CCn1cc(C=C2C(=O)N(C)C(=O)N(C)C2=O)c2ccccc21,23.9
20,O=C(CCc1nnc2n(Cc3ccc(F)cc3)c(=O)c3ccccc3n12)NCCCN1CCOCC1,-16.4
21,CCOC(=O)Cc1csc(NC(=O)CSc2nnc(-c3cccnc3)n2Cc2ccco2)n1,-30.5
22,Cc1ccc(S(=O)(=O)N(C)C)cc1NC(=S)N(C)C1CCN(C)CC1,16.2

row,Structure (SMILES),"hERG current change (%, negative = inhibition) at 10uM [%]"
1,Cn1c(SCC(=O)N2CCCCC2)nc2cccnc21,22.2
2,Cc1ccn2c(C(=O)CSc3ccc(Cl)cc3)c(C)nc2c1,7.28
3,COc1ccccc1N1CCN(C2CCN(C(=O)c3ccc(F)cc3)CC2)CC1,-61
4,COc1ccc(C(=O)Nc2ccc([N+](=O)[O-])cn2)cc1OC,-22.6
5,COc1cccc(N2CCN(C(=O)c3ccc(=O)oc3)CC2C)c1 (centres unmarked),-59.7
6,COc1cc(CN2CCC(n3nccc3NC(=O)C3CC3)CC2)cc(OC)c1,-66.3
7,CN(C)Cc1c(O)ccc2c(=O)c(-c3ccc(Cl)cc3)coc12,-9.92
8,CCOc1cc(/C=N/NC(=O)c2ccc(O)cc2)ccc1Oc1nc(Cl)ncc1F,-7.77
9,COc1ccc(-c2cnn3c4c(c(C)nc23)CCN4C2CCCC2)cc1OC,2.7
10,O=C(O)CSc1ncnc2c1sc1nc(-c3ccccc3)c3c(c12)CCC3,10.3
11,CCS(=O)(=O)N1CCN(c2ncnc3sc(C)c(C)c23)CC1,-53.7
12,O=C(Nc1ccccc1-c1nnn(CC(=O)N2CCc3ccccc3C2)n1)C1CCC1,-52.8
13,CCc1ccc(NC(=O)NCCN2CCc3ccccc3C2)cc1,-54.7
14,CC1CC(c2ccccc2)n2nc(NC(=O)c3ccco3)nc2N1 (centres unmarked),24.6
15,O=CN1CCN(C(=O)CN2C(=O)c3ccccc3C2=O)CC1,10.5
16,CCCn1c(SCC(=O)Nc2cccc(C(=O)OCC)c2)nnc1-c1ccoc1C,-2.61
17,CCN(CC)C(=O)CSc1nnc(-c2ccncc2)n1N,13.4
18,O=[N+]([O-])c1ccc(N2CCN(c3ccccc3F)CC2)c(S(=O)(=O)N2CCOCC2)c1,-5.12
19,CN1CCN(c2ccc3c(c2)S(=O)(=O)c2ccccc2C3=O)CC1,-23.4
20,Cl.Fc1ccccc1COc1ccccc1CNCc1ccncc1,-44
21,CC(C(=O)O)N1C(=O)c2cccc3cccc1c23 (centres unmarked),1.97
22,O=C(NC1CCCc2c1cnn2-c1ccccc1F)c1ccccn1 (centres unmarked),5.09

row,Structure (SMILES),"hERG current change (%, negative = inhibition) at 10uM [%]"
1,O=C(N/C(=C\c1ccc([N+](=O)[O-])cc1)C(=O)N1CCCCC1)c1ccccc1Br,-59.4
2,COc1ccc(OC)c(N(CC(=O)NCCSCc2ccco2)S(=O)(=O)c2ccccc2)c1,-69.2
3,COC(=O)Nc1nc(-c2ccc(F)cc2)c(C)s1,14.5
4,CS(=O)(=O)c1cccc(C(=O)NCc2ccc(F)cc2)c1,0.5
5,CS(=O)(=O)N1CCc2cc(C(=O)Nc3ccccc3)ccc21,-1.25
6,COc1ccc(C(=O)NCC(=O)OCC(=O)Nc2ncc(Cl)cc2Cl)cc1[N+](=O)[O-],-37.3
7,O=C(N/C(=C\c1ccco1)C(=O)N1CCCC(CO)C1)c1ccccc1 (centres unmarked),15.6
8,O=C(Nc1ccccc1N1CCN(C(=O)c2ccccc2)CC1)c1ccco1,-74.2
9,CN(C)CCCN(C(=O)COc1ccc(Cl)cc1)c1nc2ccc(F)cc2s1.Cl,-21.4
10,Br.COc1ccc(-c2csc(CCN3N=C(C)CC3=O)n2)cc1,12.7
11,COc1ccc(OC)c(C(=O)COC(=O)c2c(OC)cccc2OC)c1,8.03
12,CCCn1nc(C(=O)NCc2ccc3c(c2)OCO3)c2ccccc2c1=O,1.89
13,O=C(c1ccc(C(F)(F)F)cc1)N1CCN(c2ccc(N3CCOCC3)nn2)CC1,-67.9
14,CCOc1ccc(NC(=O)CN(C)C(=O)CC2OC(=O)c3ccccc32)cc1OCC (centres unmarked),0.75
15,CC1(c2nnc(Cc3ccccc3)o2)CC(c2cccnc2)=NO1 (centres unmarked),3.26
16,CN1CCN(C2=Nc3cc(F)ccc3Cc3ccccc32)CC1,-35.7
17,O=C(O)C(NS(=O)(=O)c1cccc2nsnc12)c1ccccc1 (centres unmarked),16.1
18,Cc1ccc(S(=O)(=O)c2nc(Nc3nccs3)sc2Cl)cc1,11.6
19,CN(Cc1ccccc1)c1ccc(N2C(=O)CCCC2=O)cc1[N+](=O)[O-],6.5
20,CCOc1ccc(N(CC(=O)NC2CCCC2)C(=O)CCC(=O)Nc2ccccn2)cc1,-56.2
